Measurements reported in PubChem BioAssay AID489042 (NMMLSC, 2010).
A number with no mark means an inactive call. Active and inactive are the calls of the source. No stated cut-off is given here; in the data, active means inhibition score above about 11; inactive means the rest.

assay: yeast proliferation inhibition, dose response, BY4741, OD595, 24 h (AID 489042); conditions: S. cerevisiae BY4741 growth, stronger effect = higher value

Q: For `N#CC(c1nc2ccccc2nc1N1CCCC1)S(=O)(=O)c1ccccc1` (centres undefined), which inhibition score is on record?
A: 0

Q: Which inhibition score does the source give for `CCN(CC)C(=O)c1ccc2nc3ccccc3nc2c1` here?
A: 0

Q: With `CCCCCNC(=O)C(=O)C1C(=O)Nc2ccccc21` (centres undefined) as the molecule, how does the inhibition score read?
A: 10

Q: Which inhibition score does the source give for `C#CCSc1nnc(-c2ccc([N+](=O)[O-])cc2)o1` here?
A: 0

Q: Which inhibition score does the source give for `CNC(=O)c1cccc2nc3ccccc3nc12` here?
A: 21 (active)

Q: For `O=C(Nc1ccc2nc3ccccc3nc2c1)c1ccc(Br)cc1`, which inhibition score is on record?
A: 0

Q: With `CC(=O)[C@@]1(O)CCC2C3CC[C@H]4C[C@@H](O)CC[C@]4(C)C3CC[C@@]21C` (some centres undefined) as the molecule, how does the inhibition score read?
A: 0

Q: Which inhibition score does the source give for `CC(C)(C)n1nc(-c2ccc(Cl)cc2)c2c(N)ncnc21` here?
A: 21 (active)

Q: Which inhibition score does the source give for `CC(C)(C)n1nc(-c2ccc(F)cc2)c2c(N)ncnc21` here?
A: 21 (active)
